HTT-AS act: activators of huntingtin-antisense promoter activity; HEK293 HTT-AS promoter firefly luciferase reporter, 24 h; response scale: percent change from vehicle, -100% = no light; Potency, µM (series often up to 57.5 µM), most hits filed as activators; 0.24% of 48,000 active; AID 1508624; further: nearly all actives have a fitted effect of over 55% in size
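HEK293 cells carrying firefly luciferase reporters were seeded at 2,500 per well in Opti-MEM and cultured for 24 h. They were then treated with compounds at up to 57.5 uM final for 24 h at 37 degrees C before Dual-Glo luminescence readout.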
NTMT1 inhibitor: inhibitors of human N-terminal methyltransferase NTMT1; Q9BV86; NTMT1 MTase-Glo SAH luminescence, purified enzyme; Potency, µM (doses to about 114 µM), hits mostly inhibitors; 2.5% of 59,000 active; AID 1645870; further: nearly all actives have a fitted effect of over 65% in size
Target sequence (Q9BV86 whole entry, looked up): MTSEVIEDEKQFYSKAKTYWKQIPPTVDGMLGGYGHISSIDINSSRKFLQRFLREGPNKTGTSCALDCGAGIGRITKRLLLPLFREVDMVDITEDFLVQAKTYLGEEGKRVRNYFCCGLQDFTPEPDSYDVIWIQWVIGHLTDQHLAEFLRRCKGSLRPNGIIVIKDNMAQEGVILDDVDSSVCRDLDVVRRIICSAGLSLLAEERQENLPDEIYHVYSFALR
HTT promoter inh: HTT promoter inhibition | HEK293 HTT promoter firefly luciferase reporter, 24 h | Potency, µM (doses to about 57.5 µM), most hits filed as inhibitors | 0.93% of 48,000 active; further: nearly all actives have a fitted effect of over 50% in size
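Quantitative HTS used concentration series of up to 57.5 uM final on HEK293 luciferase reporter cells, 24 h at 37 degrees C. Readout was Dual-Glo firefly luminescence.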
Sfp qHTS opt: Sfp PPTase inhibition, chemistry optimization | shares compounds with NTMT1 inhibitor | purified Sfp PPTase enzyme activity, qHTS | Potency, µM (titrated, usually from 114 µM), most hits filed as inhibitors | 78% of 230 active
Bsub HM489 growth: Sfp PPTase inhibitors: growth inhibition of B. subtilis HM489 | shares compounds with NTMT1 inhibitor | B. subtilis HM489 (acpS-) growth, BacTiter-Glo, 5 h | Potency, µM (doses to about 114 µM), actives largely listed as inhibitors | 50% of 220 active
Sfp PPTase gel: Sfp PPTase inhibition, gel-based detection. Potency, µM (highest dose often 250 µM), most hits filed as inhibitors. AID 540355. 54% of 220 active. shares compounds with NTMT1 inhibitor. purified Sfp PPTase, gel-based product detection
Sfp SAR2: Sfp phosphopantetheinyl transferase inhibition, SAR round 2 | AID 602370 | purified Sfp enzyme, PPTase activity, qHTS | 87% of 230 active | shares compounds with NTMT1 inhibitor | Potency, µM (top dose mostly 57.1 µM), hits mostly inhibitors
hGST A1-1 inh: inhibits hGST A1-1 in Sfp inhibitor counter-screen; shares compounds with NTMT1 inhibitor; hGST A1-1 enzyme activity counter-screen, qHTS; Potency, µM (top dose mostly 114 µM), actives largely listed as inhibitors; 55 tested, under 10 active
HSD17B4 counter: HSD17B4 (human) inhibition, HPGD counter-screen; Potency, µM (series often up to 57.1 µM), usual class: inhibitors; 10% of 230 active; purified HSD17B4, estradiol/NAD+, NADH fluorescence; shares compounds with NTMT1 inhibitor
ALDH1A1 inh: ALDH1A1 (human) inhibition, HPGD counter-screen | shares compounds with NTMT1 inhibitor | recombinant ALDH1A1, NADH fluorescence, propionaldehyde/NAD+ | Potency, µM (top dose mostly 57.1 µM), actives largely listed as inhibitors | 93% of 230 active | AID 743195
NNMT counter: blocks human NNMT methyltransferase; shares compounds with NTMT1 inhibitor; NNMT MTase-Glo luminescence, SAH detection; Potency, µM (titrated, usually from 57.1 µM), usual class: inhibitors; 10% of 120 active; AID 1645878
Numbers stand for hits; ! = not confirmed by another sample; [ ] = dose if it differs, or a comment. Only some compounds are listed: those with a hit (about 2.4% of all), similar ones and a draw of the others. The call rests on the fitted dose curve; in most records, active means well fitted curve in the direction sought with a large enough effect; inconclusive means small, poorly fitted or top-dose-only effect, or another doubt; inactive means no such curve, though single readings can be large; an effect the other way counts as inactive or inconclusive.

`C=C1CC[C@@]2(OC1)O[C@H]1CC3[C@@H]4CC=C5C[C@H](O[C@H]6OC[C@@H](O)C(O)[C@@H]6O[C@@H]6O[C@@H](C)[C@H](O)[C@@H](O[C@@H]7O[C@H](CO)[C@@H](O)[C@H](O)[C@H]7O)[C@H]6O)C[C@@H](O)[C@]5(C)C4CC[C@]3(C)[C@H]1[C@@H]2C` (stereo not given in full) gave NTMT1 inhibitor inactive[12.6 µM].
For CCCN1CCC=C(c2cc(-c3ccc(C)cc3)no2)C1 the results were NTMT1 inhibitor inactive.
`CCN(CC)c1cc(C)c2cc(NC(=O)c3cccc(OC)c3)ccc2n1` gave HTT-AS act inactive, NTMT1 inhibitor inconclusive and HTT promoter inh inactive.
Screening COc1cc(O)c(C(CC(=O)N2CCCC(C)C2)c2ccc(OC)c(OC)c2)c(OC)c1 (stereo not given) returned NTMT1 inhibitor inactive.
Screening CC(C)(C)c1ccc(NC(=O)N2CCN(c3ncccc3Cl)CC2)cc1 returned NTMT1 inhibitor inactive.
For CCc1nn2c(=O)cc(COC(=O)C(c3ccccc3)c3ccccc3)nc2s1 the results were HTT-AS act inactive, NTMT1 inhibitor inactive and HTT promoter inh inactive.
Screening CCOC(=O)c1c(-c2ccccc2)csc1NC(=O)c1cc(-c2cccc(Cl)c2)on1 returned HTT-AS act inactive, NTMT1 inhibitor inactive and HTT promoter inh inactive.
For Cc1cc(C)nc(NC(=S)N2CCN(c3ccc(Cl)nn3)CC2)c1 the results were NTMT1 inhibitor inconclusive, Sfp qHTS opt 11.8µM, Bsub HM489 growth inactive, Sfp PPTase gel inconclusive, Sfp SAR2 3.63µM, HSD17B4 counter inactive and ALDH1A1 inh 19.2µM.
`O=C(CCn1cnc2onc(-c3ccc(F)cc3)c2c1=O)Nc1cccc(C(F)(F)F)c1` gave HTT-AS act inactive, NTMT1 inhibitor inactive and HTT promoter inh inconclusive.
COc1cccc(NC(=S)N2CCN(c3ccc4ccccc4n3)CC2)n1 was read as NTMT1 inhibitor inactive, Sfp qHTS opt 47µM, Bsub HM489 growth inconclusive, Sfp PPTase gel inactive, Sfp SAR2 36µM, HSD17B4 counter 27µM and ALDH1A1 inh 24µM.
Screening Cc1nn2c(=O)cc(COC(=O)c3cccc(NC(=O)COc4ccc(C)c(C)c4)c3)nc2s1 returned HTT-AS act inactive, NTMT1 inhibitor inactive and HTT promoter inh inactive.
Screening FC(F)(F)c1cnc(N2CCN(C(=S)Nc3cc(Cl)ccn3)CC2)c(Cl)c1 returned NTMT1 inhibitor inconclusive, Sfp qHTS opt 9.4µM, Bsub HM489 growth 12µM, Sfp PPTase gel inconclusive, Sfp SAR2 1.3µM, HSD17B4 counter inactive and ALDH1A1 inh 3.8µM.
Screening CNc1nc(-c2ccc3c(N)n[nH]c3c2)cc(N2C[C@@H](C(=O)NC3CCCCC3)CC[C@H]2C)n1 returned NTMT1 inhibitor inactive.
Screening COc1cc2ncnc(Nc3ccc(F)c(Cl)c3)c2cc1NC(=O)/C=C/CN1CCCCC1 returned NTMT1 inhibitor 8.9µM and NNMT counter inconclusive.
For O=C(Cc1ccc(Cl)c(Cl)c1)Nc1ccc(S(=O)(=O)O)cc1 the results were NTMT1 inhibitor inactive.
`O=C(NC/C=C/CN1CCN(c2cccc(Cl)c2Cl)CC1)c1ccc(-c2ccccn2)cc1` gave NTMT1 inhibitor inactive.
